Over roughly 18,000 sequences, “log2 normalized intensity” has its median near 0.39; the highest 2% begin near 6.6. The full list was thinned out, with the highest values kept by preference.

The target of this assay is T1, HNF4alpha2 (COS-7 nuclear extract) (Homo sapiens, UniProt P41235 1-474).
T1 sequence: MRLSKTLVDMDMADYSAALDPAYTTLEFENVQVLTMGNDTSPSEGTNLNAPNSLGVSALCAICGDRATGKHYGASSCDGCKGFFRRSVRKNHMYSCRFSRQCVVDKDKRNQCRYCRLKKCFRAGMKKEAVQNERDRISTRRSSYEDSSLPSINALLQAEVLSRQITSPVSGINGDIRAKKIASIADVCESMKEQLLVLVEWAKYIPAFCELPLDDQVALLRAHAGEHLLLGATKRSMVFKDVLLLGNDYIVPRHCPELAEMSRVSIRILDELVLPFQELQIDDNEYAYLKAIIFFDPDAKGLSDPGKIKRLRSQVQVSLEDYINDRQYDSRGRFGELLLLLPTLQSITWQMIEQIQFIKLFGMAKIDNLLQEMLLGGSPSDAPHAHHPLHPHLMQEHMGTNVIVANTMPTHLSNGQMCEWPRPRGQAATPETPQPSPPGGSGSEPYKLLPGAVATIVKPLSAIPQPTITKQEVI
The assay is described as follows: protein-binding microarray; COS-7 nuclear extract on double-stranded Agilent 4x180k PBM; binding buffer, salt, pH and temperature not given in the material; high values mean tight binding. To be noted: chain copies: 2; label: 3' end of strand 1 on the slide; dsDNA, one strand shown. In outline: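 Binding signal is the background-corrected, normalized gProcessedSignal calculated by Agilent software. It was measured by applying nuclear extracts of COS-7 cells transiently transfected with a human HNF4α isoform expression vector to a custom Agilent SurePrint G3 4x180k array of ~44,000 double-stranded ~60-nt test sequences in quadruplicate, then imaging bound HNF4α on an Agilent G2565CA scanner at 2-µm resolution.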
Turning to “TTTCAAGAATGGAGAAAACAACATTCCTTGGCCTAGGGAGATTAGAGTATCGGTCGA”, the binding signal stood at -0.213 log2 normalized intensity.

Consider “CAGTTTTTGTTTGCACCTCACAGGAAGAACGCCTAGGGAGATTAGAGTATCGGTCGA”, for which the binding signal was determined as 1.15 log2 normalized intensity. As for “GGGCTGAGGATGAGGACTTTGGTCTTATTAGCCTAGGGAGATTAGAGTATCGGTCGA”, the binding signal is 3.74 log2 normalized intensity.

Regarding “CAGCAGGGCACCGCCTCCACACCCCAGCCTGCCTAGGGAGATTAGAGTATCGGTCGA”, the binding signal worked out at 3.03 log2 normalized intensity. On to “AGATTTGAATATGTACATGGACTTTGAACCGCCTAGGGAGATTAGAGTATCGGTCGA”, for which the binding signal worked out at 10.3 log2 normalized intensity. The result for “CTGAATAAAACAAACTCATTTTGATCTTTGGCCTAGGGAGATTAGAGTATCGGTCGA” reads 2.24 log2 normalized intensity; that for “ATTACATATTAACCTTTGCCCCAGCTGTCAGCCTAGGGAGATTAGAGTATCGGTCGA”, 5.74 log2 normalized intensity; that for “GACCATGTGATGTGAAGAGTGTGGACTTTCGCCTAGGGAGATTAGAGTATCGGTCGA”, 4.26 log2 normalized intensity. For the sequence “GGGCTGGAACACAAAGAAAGCCAAAGTTCAGCCTAGGGAGATTAGAGTATCGGTCGA”, the binding signal came to 2.41 log2 normalized intensity.

As for “ATCTAAGATTCCCCCTACCCTCAATATCTGGCCTAGGGAGATTAGAGTATCGGTCGA”, the binding signal is 4.35 log2 normalized intensity.

Regarding “TGGTTAGGTATTTTAAGTCACCAGATGAGAGCCTAGGGAGATTAGAGTATCGGTCGA”, the binding signal was 0.217 log2 normalized intensity. The value for “CCTGTTTGACCTTCGAACCCTTGCCATTTAGCCTAGGGAGATTAGAGTATCGGTCGA” was 7.04 log2 normalized intensity. The result for “TCCCCACCCCCAACTTCCCCAACCCTTGCAGCCTAGGGAGATTAGAGTATCGGTCGA” reads 6.3 log2 normalized intensity; that for “AGGAGTGTCTTTCTCCTTGAACACAGTGTTGCCTAGGGAGATTAGAGTATCGGTCGA”, 1.25 log2 normalized intensity. The value for “TAGCAATAATCTTTGAAATCTGCAAATAGAGCCTAGGGAGATTAGAGTATCGGTCGA” was -0.0917 log2 normalized intensity; that for “TTAGCAGATAAATCTAGGCCTAGGCATTGAGCCTAGGGAGATTAGAGTATCGGTCGA” was -0.468 log2 normalized intensity; that for “CAACTCCAAAGTCCAAAGTCCAGTCTTATCGCCTAGGGAGATTAGAGTATCGGTCGA” was 8.27 log2 normalized intensity. Regarding “TAGACTTTGGACCTGGCCTGCGGGGTCAGGGCCTAGGGAGATTAGAGTATCGGTCGA”, the binding signal was 5.39 log2 normalized intensity.

For “CCCCATGATGATAGCAAACACGATTGGATGGCCTAGGGAGATTAGAGTATCGGTCGA”, the binding signal is 0.412 log2 normalized intensity. The value for “CGAGTCAAGGGTCAATCCTCTCTTTGGAATGCCTAGGGAGATTAGAGTATCGGTCGA” was 2.31 log2 normalized intensity. In the case of “CGACCCCTCGAGGCAACCTTTGACCTGGTAGCCTAGGGAGATTAGAGTATCGGTCGA”, the binding signal came out at 7.48 log2 normalized intensity. The result for “ACTTTGGGGAAATGACCTTTGTCCAGCTGTGCCTAGGGAGATTAGAGTATCGGTCGA” reads 6.74 log2 normalized intensity. The result for “ATGGTGGAGGGTCTTGCTTTGATGTTGATGGCCTAGGGAGATTAGAGTATCGGTCGA” reads 1.58 log2 normalized intensity; that for “CCTCTGCATTTGCTCCCTGACTTGGTTTACGCCTAGGGAGATTAGAGTATCGGTCGA”, 1.67 log2 normalized intensity.
